# Compounds with a hit are over-represented: about 4.8% of the library has one in this group of screens.
# SKKanGAS inh: inhibitors of SKKanGAS S. pyogenes growth in kanamycin (SK-promoter or general growth effect); AID 1662; inhibition, % at 7.5 µM; 300,000 compounds, 1.3% hits; BacTiter-Glo, 6 h;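 active = mean replicate score, as percent of positive control median, at least 50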;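 also: strain carries kanamycin resistance gene driven by streptokinase promoter and grows in 40 µg/ml kanamycin; loss of luminescence reflects streptokinase promoter inhibition or plain growth inhibition; 0% = median of DMSO wells and 100% = positive control at its reference dose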
# tim10-1 inh: growth inhibitors of tim10-1 mutant yeast; AID 463190; S. cerevisiae tim10-1 ts strain growth, BacTiter-Glo, 24 h; 330,000 compounds, 2.2% hits; inhibition, % at 20 µM;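 active = inhibition of at least 40%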;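 also: mutant grown at 25 °C; 0% = DMSO wells with yeast and 100% = wells holding no yeast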
# PfHsp90 yeast 2: inhibits growth of yeast expressing Plasmodium falciparum Hsp90 | S. cerevisiae expressing PfHsp90, BacTiter-Glo ATP, 48 h; yeast lacking PDR1 and PDR3 efflux regulators | inhibition, % at 9.4 µM | AID 504621 | 310,000 compounds, 0.32% hits;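 active = every replicate shows inhibition above about 80%, whatever the replicate mean, limit read from the data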;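 also: 0% = DMSO neutral controls and 100% = 20 µM radicicol positive controls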
# tim23-1 inh: tim23-1 yeast growth inhibition; S. cerevisiae tim23-1 growth, BacTiter-Glo luminescence, 24 h; inhibition, % at 20 µM; 330,000 compounds, 1.3% hits;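 active = growth inhibition of the mutant yeast at or above 50%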;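 also: temperature-sensitive mutant grown at 25 °C; plate controls were DMSO-treated mutant yeast for no effect and medium wells lacking yeast for full effect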
# TIM10 inh: growth inhibitors of TIM10 yeast strain; S. cerevisiae TIM10 strain growth, BacTiter-Glo luminescence, 24 h; inhibition, % at 10 µM; 330,000 compounds, 1.4% hits;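 active = inhibition of 40% or more at the single tested concentration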;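 also: wild-type TIM10 isogenic control strain grown at permissive 25 °C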
# NALP1 yeast inh: NALP1 inhibition. S. cerevisiae NALP1/ASC/caspase-1 growth, X-gal OD620, 72 h. inhibition, % at 10 µM. 280,000 compounds, 0.61% hits; in the data active = inhibition mostly above about 24%, no sharp cut-off; inactive = mostly below about 32%
# Starred values were filed as active, the others as inactive; . = not tested or not shown.
SMILES,SKKanGAS inh,tim10-1 inh,PfHsp90 yeast 2,tim23-1 inh,TIM10 inh,NALP1 yeast inh
O=[N+]([O-])c1ccc(N2CCN(S(=O)(=O)c3ccccc3)CC2)c2cccnc12,17.2,6.2,18.5,20.7,5.5,-1.1
COc1ccc(Br)cc1CN1CCN(C(=O)c2ccc(F)cc2)CC1,7.4,8.3,-0.4,16.4,22.3,0.9
Oc1ccc(CN2CCC(Cc3ccccc3)CC2)c2cccnc12,-18.3,-13.6,.,12.5,1.9,31.0*
O=C(Nc1nccs1)c1sc2cc(Cl)ccc2c1Cl,66.3*,26.3,.,1.1,1.3,4.3
Cc1ccc(OCCn2c(NC(=O)c3ccco3)nc3ccccc32)cc1,65.7*,-34.1,-16.3,-1.9,-3.7,18.4
CCCCCCCCOC(=O)/C=C/c1c(C)[nH]c(=O)[nH]c1=O,64.1*,-12.0,-53.5,0.0,2.0,-29.9
COc1ccc(S(=O)(=O)NC(C)C(=O)O)cc1 (stereo not drawn),0.6,-8.4,-0.7,18.3,7.0,1.3
O=C(NC(CO)Cc1ccc([N+](=O)[O-])cc1)C(Cl)Cl (stereo not drawn),96.8*,-4.7,-14.8,7.5,8.5,74.7
O=C(/C=C/c1cccs1)c1cc(Cl)ccc1O,14.7,34.8,-16.6,26.0,39.9,6.8
Cc1cc(/C=N/n2cnnc2)c(C)n1-c1ccc(OCc2ccc(Cl)cc2Cl)cc1,122.3*,30.9,-1.0,47.7,29.0,-4.4
COc1ccc(NC(=O)C(OC(=O)c2cnc(C)cn2)c2ccccc2)cc1Cl (stereo not drawn),50.7*,14.5,-12.5,29.3,8.2,.
O=C(NC(=S)Nc1cccc(Cl)c1N1CCCCC1)c1ccc2c(c1)OCCO2,61.0*,13.1,-23.2,35.3,13.5,20.0
O=C(O)CCN1C(=O)c2ccccc2Sc2ncccc21,-0.7,-4.5,1.6,5.7,12.1,6.9
CCOC(=O)c1cc2cc(OCc3ccccc3)ccc2nc1C,-0.3,-73.8,118.4*,-40.2,-0.2,-0.1
COc1cc(CNC(=O)CCCC/C=C\C(C)C)ccc1O,-5.2,4.1,.,13.3,-1.5,5.3
COc1ccc(OCC(N)=O)cc1,-7.7,-0.3,2.5,18.6,2.4,38.8*
CCCCCOc1ccc(Br)cc1CSC(=N)N,-2.8,.,-2.2,.,.,52.3*
Cc1cc(C)n(-c2ccc(N3CCOCC3)nn2)n1,3.6,-2.0,4.3,-0.7,-4.2,10.9
O=C(Oc1ccccc1C(=O)Nc1ccccc1)c1ccccc1Br,4.6,.,-8.6,.,.,36.6
COc1ccc(-c2n[nH]c(C)c2-c2ccc(Cl)cc2)c(O)c1,68.3*,30.5,-16.6,36.3,-0.9,4.2
Cc1cccc(-c2nc(S(=O)(=O)c3ccc(F)cc3)c(NCCCN3CCOCC3)o2)c1,1.0,30.3,-4.9,27.0,5.3,10.1
O=C(NCc1cccnc1)/C(=C/c1ccc(-c2cccc(C(F)(F)F)c2)o1)NC(=O)c1ccccc1,-3.0,21.2,.,10.1,2.1,3.2
CC1CN(S(=O)(=O)c2ccc(-c3nc4ccccc4s3)cc2)CC(C)O1 (stereo not drawn),-7.3,14.7,-8.7,11.7,16.6,30.4*
C[C@@H]1CC[C@]2(C(=O)O)CC[C@]3(C)C(=CCC4[C@@]5(C)CC[C@H](O)[C@@](C)(C(=O)O)C5CC[C@]43C)C2[C@]1(C)O (stereo partly drawn),.,-12.8,-11.6,-6.0,-8.0,.
CC(C)=CCc1cc([C@@H]2COc3c(ccc4c3C=CC(C)(C)O4)C2)c(O)cc1O,104.6*,27.2,104.5*,43.0,25.6,.
SMILES,SKKanGAS inh,tim10-1 inh,PfHsp90 yeast 2,tim23-1 inh,TIM10 inh,NALP1 yeast inh
CCOC(=O)c1cnc2c(c(C)nn2C)c1Oc1ccc(OC)cc1,-2.0,10.7,.,12.5,-3.3,10.0
COc1ccc(-c2cc3nc4n(c(=O)c3s2)CCCCC4)cc1,12.1,23.5,-13.0,35.2,26.9,2.3
COc1cc([N+](=O)[O-])cc(/C=N/NC(=O)c2ccc(C)nc2)c1O,82.1*,31.1,-5.8,-10.0,-7.3,5.9
CCCCCCn1c(CN2CCCCC2C)nc2c1c(=O)n(C)c(=O)n2C (stereo not drawn),1.7,15.3,0.4,23.5,11.3,11.0
COc1ccc(Cl)cc1C(=O)O/N=C(\N)c1ccccn1,-3.5,16.0,17.4,36.9,25.8,9.3
O=C(COC(=O)c1ccccc1Br)NCCC1=CCCCC1,5.5,14.8,-17.4,14.2,17.0,38.4*
COc1cccc(C2=NCCc3cc4c(cc32)OCO4)c1OC,13.6,19.2,-1.7,9.6,8.7,36.8
Cc1cccc(CN2CCCC(C(=O)c3ccc4c5c(cccc35)CC4)C2)n1 (stereo not drawn),65.0*,22.1,-4.1,15.4,20.7,5.1
COc1ccc2c(c1)[nH]c1c(=O)n(CCc3cnc[nH]3)cnc12,100.0*,11.5,.,-9.8,-5.2,7.0
COc1nc(N(C)C)nc(N(OC)S(=O)(=O)c2ccccc2Cl)n1,11.6,21.9,.,21.3,19.6,5.2
COCCNC(=S)N1CCc2cc(OC)c(OC)cc2C1COc1ccc(F)cc1 (stereo not drawn),3.0,2.1,-5.8,5.5,-4.2,-9.6
O=C(Cc1ccc(Cl)cc1)Nc1ncc([N+](=O)[O-])s1,-10.1,.,-38.9,.,.,-7.6
CCCc1nc2ccccc2c(=O)n1NC(=O)c1c(O)c2cccc3c2n(c1=O)CCC3,73.0*,-15.5,-10.2,11.1,0.6,27.7
COc1ccc(CCNC(=O)c2cccc(-n3cnnn3)c2)cc1,.,-7.2,.,3.0,4.6,.
C[n+]1c2cc(N)ccc2cc2ccc(N)cc21,.,.,-134.5,.,.,.
Cc1nc2ccc(NC(=O)c3cc([N+](=O)[O-])cc([N+](=O)[O-])c3Cl)cc2s1,.,.,-8.0,.,.,57.5*
CCCOC(=O)c1ccc(Oc2cn[nH]c2-c2ccc(OCC(=O)NN)cc2O)cc1,82.8*,-82.0,14.3,-39.9,-14.8,-6.4
CC1(C)[C@@H](O)CC[C@]2(C)C3C(O)C=C4[C@H]5C[C@@](C)(CO)CC[C@]5(C)CC[C@]4(C)[C@]3(C)CC[C@@H]12 (stereo partly drawn),98.6*,26.4,-1.6,41.2,-3.2,.
COC(=O)Cc1ccc(NC(=O)c2ccc(Br)o2)cc1,2.3,-12.4,15.6,2.1,-4.3,-3.6
COC(=O)CCN1CCc2cc(N=Nc3ccc([N+](=O)[O-])cc3)ccc21,7.3,20.2,10.8,18.2,-12.8,.
CS(=O)(=O)c1cnc(-c2ccccc2)nc1-c1ccc(Cl)c(Cl)c1,5.5,-8.1,-132.6,3.9,-3.2,-9.5
CC1CN(S(=O)(=O)c2ccc(C(=O)Nc3nnc(-c4ccc5c(c4)CCCC5)o3)cc2)CC(C)O1 (stereo not drawn),92.9*,24.5,-47.6,13.3,7.4,17.5
CCc1cccc(N(C(=O)c2csnn2)C(C(=O)NC2CCCC2)c2cccnc2)c1 (stereo not drawn),-1.5,8.7,-10.3,7.9,-8.2,8.7
Cc1ccc(CS(=O)(=O)CCC(=O)NCc2cccs2)cc1,12.3,-2.6,10.4,11.6,2.0,-1.5
COC(=O)c1ccc(CN(c2ccc(C(=O)O)c(O)c2)S(=O)(=O)c2ccc(Cl)c([N+](=O)[O-])c2)cc1,54.5*,.,-18.1,.,.,24.0

# Screens deposited in PubChem by several laboratories.
